CHX counter: Cycloheximide Counterscreen for Small Molecule Inhibitors of Shiga Toxin; cell reporter, cycloheximide protein synthesis inhibition counterscreen; max response, %; actives 12% (n = 300,000); in the data active = max response mostly above about 13%, no sharp cut-off; inactive = mostly below about 14%; note: read at 38.3 µM for the half of the compounds with a filed dose; 0% is about no effect
MARV entry inh: qHTS for inhibitors of binding or entry into cells for Marburg Virus. Potency, µM (doses to about 37.8 µM), without a hit: at the top dose activity change, negative = inhibition, usual class: inhibitors. Marburg virus pseudotyped entry inhibition, cell reporter. actives 1.8% (n = 300,000); calls by dose curve; tested in HEK293 cells; note: potency is the fitted concentration of half-maximal effect; % is set by controls: 0 for no effect and ±100 for the full control effect
Lassa entry inh: qHTS for Inhibitors of binding or entry into cells for Lassa Virus. Lassa virus pseudotype entry inhibition, cell reporter. AID 540256, 2011. actives 1.2% (n = 300,000). Potency, µM (titrated, usually from 37.9 µM), inactives show at the highest dose activity change, negative = inhibition, actives largely listed as inhibitors; calls by dose curve; tested in HEK293 cells; note: potency is the fitted concentration of half-maximal effect; % is set by controls: 0 for no effect and ±100 for the full control effect; nearly all actives have a fitted effect of over 50% in size
Pf growth 96h: Primary qHTS for delayed death inhibitors of the malarial parasite plastid, 96 hour incubation; P. falciparum luciferase reporter growth, 96 h; Potency, µM (highest dose often 28.7 µM), for the others: at the top dose activity change, negative = inhibition, hits mostly inhibitors; actives 6.9% (n = 320,000); note: potency is the fitted concentration of half-maximal effect; % is set by controls: 0 for no effect and ±100 for the full control effect
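Parasite growth measured via integrated firefly luciferase reporter in P. falciparum. Infected erythrocytes at 2% hematocrit, 0.05% parasitemia final were treated 96 hours at 37 C under 5% CO2, and luminescence was read.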
Shiga toxin inh: A qHTS for Small Molecule Inhibitors of Shiga Toxin; Vero cells, Shiga toxin protein synthesis inhibition reporter; inhibition, % at 38.7 µM; actives 9.2% (n = 290,000); in the data active = inhibition mostly above about 28%, no sharp cut-off; inactive = mostly below about 43%; note: 0% is about no effect
Pf growth 48h: Primary qHTS for delayed death inhibitors of the malarial parasite plastid, 48 hour incubation. P. falciparum luciferase growth in erythrocytes, 48 h. Potency, µM (top dose mostly 28.7 µM), without a hit: top-dose activity change, negative = inhibition, actives largely listed as inhibitors. actives 5.9% (n = 310,000); note: potency is the fitted concentration of half-maximal effect; % is set by controls: 0 for no effect and ±100 for the full control effect
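Growth was read as firefly luciferase luminescence after a 48 h, 37 C, 5% CO2 exposure of compounds to reporter-bearing P. falciparum cultures (0.1% parasitemia, 2% hematocrit final) in Albumax-supplemented RPMI 1640.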
The depositor's hits bear a star; u = inconclusive; x = no result given; [ ] = remark or other dose. The list is not random: actives were taken first. Their share in the collection is about 19%. Unless noted, calls come from the whole dose curve; as a rule, active = well fitted inhibition curve with a large enough effect; inconclusive = small, poorly fitted or top-dose-only effect, or another doubt; inactive = no such curve, though single readings can be large or run the other way.

SMILES	CHX counter	MARV entry inh	Lassa entry inh	Pf growth 96h	Shiga toxin inh	Pf growth 48h
Cc1ccc(NC(=O)C2CCN(S(=O)(=O)c3ccc4c(c3)NC(=O)C(C)S4)CC2)c(Cl)c1 (centres undefined)	16*	x	x	u	10	10µM*
CCOc1ccc(NC(=O)NCc2ccco2)cc1	12*	x	x	4%	25	27%
CCOc1ccc(NC(=O)C2CCN(S(C)(=O)=O)CC2)cc1	-3	x	x	12µM*	x	-5%
S=C(Nc1cccc2ccccc12)NC1CCCCC1	40*	u	u	u	51*	-2%
O=P(Cc1ccccc1O)(c1ccccc1)c1ccccc1	0	u	20%	13%	-2	8%
CCN1CCN(C(=O)C2CCN(S(=O)(=O)c3ccc4c(c3)NC(=O)C(C)S4)CC2)CC1 (centres undefined)	4	u	14%[46.1 µM]	2.9µM*	-8	u
N#CCCN(C(=O)COC(=O)c1ccc(S(=O)(=O)N2CCOCC2)cc1)c1ccccc1	x	u	16%	x	x	x
Cc1ccccc1CSCCNC(=S)Nc1ccccc1	2	u	-24%	1%[5.75 µM]	22	u
CC(C)(CO)NC(=O)c1ccc2c(c1)C(=O)c1ccccc1-2	51*	u	-13%[46.1 µM]	-22%	86*	x
COc1ccc(-n2c(N)c(C(=O)NCc3ccco3)sc2=S)cc1	-6	1%[46.1 µM]	-15%	u	-15	u
Cc1ccc2c(c1)C1CN(C)CCC1N2C(=O)COc1ccc(N(C)C(=O)C(C)(C)C)cc1 (centres undefined)	-1	u	-20%	u	-9	-26%
COc1ccc(CCN(C)Cc2c(O)ccc3ccccc23)cc1OC	30	u	-8%[46.1 µM]	17%	26	-14%
Cc1noc2ncnc(Oc3ccc4ccccc4c3)c12	-1	-5%	-3%	0%	13	0%
c1cncc(-c2nnc(-c3ccco3)o2)c1	1	17%	18%	-7%	16	32%
O=C(OCC(=O)N1CCCc2ccccc21)c1cncc(Br)c1	-2	2%	x	-15%	-14	5%
CCc1ccc(Nc2ncc3c(n2)CC(C)CC3=O)cc1 (centres undefined)	47*	u	u	u	96*	144%
Cc1ccc(NC(=O)c2ccc(COc3ccccc3)o2)nc1	26*	-3%[46.1 µM]	2%[46.1 µM]	86%	55*	44%
O=S(=O)(c1ccc(Cl)c(NC(=S)N/N=C/c2ccc(O)cc2)c1)N1CCOCC1	18*	u	12µM*	3.3µM*	15	-27%
CCOC(=O)c1c(-c2ccc(C)cc2)csc1NC(=O)c1cc(=O)c2cc(C)ccc2o1	x	-1%[46.1 µM]	-2%[46.1 µM]	x	x	x
COc1ccc(-c2noc(-c3ccccc3C(=O)NCc3ccco3)n2)cc1OC	8	u	-8%	152%	2	-26%
O=C(c1ccc(C(=O)N2CCCCCC2)cc1)N1CCCCCC1	-2	1%	1%	u	26	11%
O=C(N/N=C1\CCCc2ccccc21)c1cccc(Br)c1	38*	x	x	7%	59*	66%
O=C(NCc1cccnc1)Nc1ccc([N+](=O)[O-])cc1	11	x	x	u	2	-6%
O=C(NCc1ccco1)c1ccc2ccccc2c1	36*	u	u	84%	79*	36%
CC(=O)n1cc(N(C(=O)CCl)c2ccc([N+](=O)[O-])cc2)c2ccccc21	-2	u	u	u	-6	3.7µM*
SMILES	CHX counter	MARV entry inh	Lassa entry inh	Pf growth 96h	Shiga toxin inh	Pf growth 48h
COc1ccc(F)cc1C(=O)C1CCCN(Cc2cnc(C)s2)C1 (centres undefined)	-1	x	x	u	-11	2%
COc1ccc(Cl)cc1NC(=O)COc1cccc2c(=O)n(C)ccc12	x	x	5%[46.1 µM]	x	x	x
O=CN1CCN(C(=O)c2cc3cc(Cl)ccc3[nH]2)CC1	-1	16%	5%	0%	x	-11%
CCCCOP(=O)(c1ccc(N(C)C)cc1)C(O)c1ccc(OC)c(OC)c1 (centres undefined)	-1	14%[46.1 µM]	20%[46.1 µM]	u	-12	-8%
CCCc1nnc(NC(=O)CCC(=O)NCCc2ccc(Cl)cc2)s1	-3	6%[46.1 µM]	-5%[46.1 µM]	u	-7	16%
CC1=C(C#N)C(NC(=O)c2ccccc2Cl)(C(F)(F)F)C(=O)N1 (centres undefined)	-6	u	-2%[46.1 µM]	28%	12	-6%
Nc1nc2ncc(C(=O)c3cc(F)ccc3O)cc2s1	12	0%[46.1 µM]	-5%	u	-5	-7%
CC(=O)N(Cc1cccnc1)Cc1cc2ccccc2[nH]c1=O	6	0%	u	6%	-5	7%
O=C(NCc1ccco1)c1ccc(Oc2ccccc2)cc1	55*	0%	u	7.4µM*	76*	x
Cc1noc2ncnc(Oc3cc(Cl)ccc3Cl)c12	8	-10%[46.1 µM]	1%[46.1 µM]	13µM*	3	u
CC(C)(C)NC[C@H](O)COc1cccc2[nH]c(=O)[nH]c12	x	1%	x	x	x	x
O=S(=O)(c1ccc(NC(=S)N/N=C/c2ccc(O)c(O)c2)cc1)N1CCOCC1	1	-5%[46.1 µM]	u	13µM*	8	15µM*
Cc1cccn2c(CN(C)CCC3CCCCO3)c(C(=O)N3CCCCC3)nc12 (centres undefined)	0	-19%[46.1 µM]	4%	13µM*	-3	-2%
O=C(Oc1ccc2ccccc2c1Cl)N1CCCC1	38*	u	u	u	59*	239%
CC(C)(C)NC(=O)c1cccc(NC(=O)c2ccc(NC(=O)c3ccco3)cc2)c1	-2	u	u	15%	-2	-31%
CCc1nnc(NC(=O)c2ccc(OC)cc2OC)s1	38*	u	u	2%	66*	144%
Cc1nc(CN2CCN(C(=O)c3ccc(C(C)(C)C)cc3)CC2)cs1	12	x	x	12µM*	30	x
O=c1[nH]c(CN2CCN(C/C=C/c3ccccc3)CC2)nc2cc(Cl)ccc12	-3	4.1µM*	1%	-5%	-27	u
CCCCc1ccccc1NC(=S)NC1CCCC1	1	-15%[46.1 µM]	u	u	-8	9.3µM*
CCN(CC)S(=O)(=O)c1cc(NC(=O)CCNC(=O)c2ccco2)ccc1C	1	-5%[46.1 µM]	1%[46.1 µM]	6.6µM*	-4	9.3µM*
O=C(C1CCN(S(=O)(=O)c2cccnc2)CC1)N1CCN(c2ccccc2Cl)CC1	26*	-3%	2%	-10%	29	u
Cc1ccc(S(=O)(=O)N/N=C2/CC(c3ccccc3)Oc3ccccc32)cc1[N+](=O)[O-] (centres undefined)	55*	8%	13%	4%	39*	x
CC(C)N(CCNC(=O)c1cn(C)c2ccc(S(=O)(=O)N(C)C)cc2c1=O)Cc1ccccc1	-1	6%	x	-9%	30	x

Screening results as filed in PubChem.
